According to PubChem BioAssay AID1159580 (chemical genetic matrix, 2015):
Where “and” joins values, the source holds several entries; their conditions need not be identical. Equal entries are not always repeated. About 2,000 (36%) of roughly 5,500 compounds were called active. Inconclusive results (about 18%) are left out. Cut-off read from the data, not from the text of the source: active = normalized growth mostly below about 0.91 (no sharp cut-off); inconclusive = no clear call, values can overlap the other calls; inactive = mostly above about 0.92. The list shows a part of the results.

Experiment: chemical genetic growth profiling, strain panel (AID 1159580);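 note: tested at 20 µM; growth read once vehicle control cultures reached saturation at 30 °C; 1 = growth at the plate median or of vehicle wells; lower values mean less growth of the strain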
Details: S. cerevisiae deletion strains, growth OD

Measured: normalized growth

CC(C)=CCC/C(C)=C/CO
inactive: locus YAL013W, strain DEP1, active compounds read low 1.01 | locus YAL021C, strain ccr4, active compounds read low 1.02 | locus YAL026C, strain drs2, active compounds read low 0.98 | locus YAL030W, strain snc1, active compounds read low 0.995 | locus YBL061C, strain skt5, active compounds read low 0.986 | locus YBR009C, strain hhf1, active compounds read low 1.01 | locus YBR021W, strain FUR4, active compounds read low 1 | locus YBR023C, strain chs3, active compounds read low 1 | locus YBR171W, strain sec66, active compounds read low 0.973 | locus YBR229C, strain ROT2, active compounds read low 1.02 | locus YBR231C, strain swc5, active compounds read low 1.02 | locus YBR279W, strain paf1, active compounds read low 1.01 | locus YCL011C, strain gbp2, active compounds read low 0.972 | locus YCL016C, strain dcc1, active compounds read low 1.02 | locus YCL029C, strain bik1, active compounds read low 0.988 | locus YCL069W, strain vba3, active compounds read low 0.986 | locus YCR088W, strain abp1, active compounds read low 0.976 | locus YDL005C, strain med2, active compounds read low 0.979 | locus YDL035C, strain GPR1, active compounds read low 1.01 | locus YDL040C, strain nat1, active compounds read low 0.977 | locus YDL074C, strain BRE1, active compounds read low 0.994 | locus YDL101C, strain DUN1, active compounds read low 1.01 | locus YDL134C, strain PPH21, active compounds read low 1.02 | locus YDL185W, strain tfp1, active compounds read low 0.985 | locus YDL192W, strain arf1, active compounds read low 1 | locus YDR001C, strain nth1, active compounds read low 0.992 | locus YDR069C, strain doa4, active compounds read low 0.984 | locus YDR101C, strain arx1, active compounds read low 0.978 | locus YDR137W, strain rgp1, active compounds read low 0.982 | locus YDR150W, strain NUM1, active compounds read low 1.01 | locus YDR159W, strain sac3, active compounds read low 0.937 | locus YDR162C, strain NBP2, active compounds read low 1.01 | locus YDR195W, strain ref2 0.968 | locus YDR297W, strain sur2, active compounds read low 0.987 | locus YDR318W, strain mcm21, active compounds read low 0.995 | locus YDR334W, strain swr1, active compounds read low 0.99 | locus YDR335W, strain msn5, active compounds read low 0.987 | locus YDR388W, active compounds read low 0.987 | locus YDR392W, strain spt3, active compounds read low 0.929 | locus YDR502C, strain sam2, active compounds read low 0.989 | locus YEL003W, strain gim4, active compounds read low 0.986 | locus YEL037C, strain rad23, active compounds read low 0.978 | locus YEL061C, strain CIN8 (second series), active compounds read low 0.975 | locus YEL061C, strain CIN8, active compounds read low 1.01 | locus YER015W, strain faa2, active compounds read low 0.982 | locus YER016W, strain bim1, active compounds read low 0.98 | locus YER110C, active compounds read low 0.985 | locus YER111C, strain swi4, active compounds read low 0.988 | locus YER155C, strain BEM2 (second series), active compounds read low 1.02 | locus YER155C, strain BEM2, active compounds read low 1.01 | locus YER167W, strain BCK2, active compounds read low 1.01 | locus YFR010W, strain ubp6, active compounds read low 0.978 | locus YGL078C, strain dbp3, active compounds read low 0.984 | locus YGL086W, strain mad1, active compounds read low 0.992 | locus YGL167C, strain pmr1, active compounds read low 0.986 | locus YGL173C, strain kem1, active compounds read low 0.958 | locus YGL227W, strain vid30, active compounds read low 0.981 | locus YGL240W, strain doc1, active compounds read low 0.967 | locus YGL248W, strain PDE1, active compounds read low 1.03 | locus YGL253W, strain hxk2, active compounds read low 0.961 | locus YGR078C, strain PAC10, active compounds read low 1 | locus YGR135W, strain pre9, active compounds read low 0.988 | locus YGR229C, strain SMI1, active compounds read low 0.998 | locus YGR252W, strain gcn5, active compounds read low 1.03 | locus YHR013C, strain ard1, active compounds read low 1 | locus YHR027C, strain rpn1, active compounds read low 0.977 | locus YHR030C, strain SLT2, active compounds read low 1.01 | locus YHR079C, strain IRE1 (second series), active compounds read low 0.993 | locus YHR079C, strain IRE1, active compounds read low 0.994 | locus YHR094C, strain hxt1, active compounds read low 0.995 | locus YHR129C, strain ARP1, active compounds read low 1.01 | locus YHR142W, strain chs7, active compounds read low 0.998 | locus YHR200W, strain rpn10, active compounds read low 1 | locus YIL066C, strain RNR3, active compounds read low 1.01 | locus YIL073C, strain SPO22, active compounds read low 0.989 | locus YIL125W, strain kgd1, active compounds read low 1 | locus YIR030C, strain dcg1, active compounds read low 0.993 | locus YJL092W, strain hpr5, active compounds read low 0.985 | locus YJL095W, strain BCK1 (second series), active compounds read low 0.982 | locus YJL095W, strain BCK1, active compounds read low 1 and 0.989 | locus YJL115W, strain asf1, active compounds read low 0.993 | locus YJL129C, strain trk1, active compounds read low 0.981 | locus YJL134W, strain LCB3, active compounds read low 1.01 | locus YJL154C, strain vps35, active compounds read low 0.988 | locus YJL164C, strain tpk1, active compounds read low 1.02 | locus YJL166W, strain qcr8, active compounds read low 1.01 | locus YJL168C, strain set2, active compounds read low 0.992 | locus YJL187C, strain SWE1 (second series), active compounds read low 1.01 | locus YJL187C, strain SWE1, active compounds read low 0.993 | locus YJR043C, strain POL32, active compounds read low 0.986 | locus YJR066W, strain TOR1, active compounds read low 0.994
